This is a sample that favours compounds with a hit; in the whole collection about 2.4% have one here.
GLP1R inv ag – inverse agonists of human GLP-1 receptor; P43220; Potency, µM (top dose mostly 38.3 µM), for the others: top-dose activity change, negative = inhibition, hits mostly inhibitors; 410,000 compounds, 1.6% hits; HEK293 GLP-1R CRE-luciferase, luminescence, 24 h; GLP-1R form is constitutively active; further: potency means the concentration at half of the fitted maximal effect; on the % scale 0 is the no-effect control and ±100 the full control effect; nearly all actives have a fitted effect of over 55% in size
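Seeding at 200 cells/uL, 12 h culture, 24 hr compound treatment, then luciferase reagent and a luminescence read; cells are HEK293 stably expressing a constitutively active GLP-1R plus cAMP-responsive luciferase.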
GLP-1R agonist – agonists of human GLP-1 receptor. P43220. HEK293 GLP-1R CRE-luciferase, luminescence, 4-6 h; cells express a hypersensitive GLP-1R form. Potency, µM (doses to about 45.6 µM), inactives show top-dose activation, usual class: activators. 380,000 compounds, 0.007% hits; further: potency means the concentration at half of the fitted maximal effect; % of control where 0% means no effect
PTHR1 ag – agonists of human PTHR1 parathyroid hormone receptor; HEK293 GP2 PTHR1 cells, GloSensor cAMP luminescence, 1 h; Potency, µM (highest dose often 115 µM), without a hit: top-dose activation, most hits filed as activators; 410,000 compounds, 0.075% hits; further: potency means the concentration at half of the fitted maximal effect; nearly all actives have a fitted effect of over 55% in size
Target sequence (Q03431 whole entry, looked up): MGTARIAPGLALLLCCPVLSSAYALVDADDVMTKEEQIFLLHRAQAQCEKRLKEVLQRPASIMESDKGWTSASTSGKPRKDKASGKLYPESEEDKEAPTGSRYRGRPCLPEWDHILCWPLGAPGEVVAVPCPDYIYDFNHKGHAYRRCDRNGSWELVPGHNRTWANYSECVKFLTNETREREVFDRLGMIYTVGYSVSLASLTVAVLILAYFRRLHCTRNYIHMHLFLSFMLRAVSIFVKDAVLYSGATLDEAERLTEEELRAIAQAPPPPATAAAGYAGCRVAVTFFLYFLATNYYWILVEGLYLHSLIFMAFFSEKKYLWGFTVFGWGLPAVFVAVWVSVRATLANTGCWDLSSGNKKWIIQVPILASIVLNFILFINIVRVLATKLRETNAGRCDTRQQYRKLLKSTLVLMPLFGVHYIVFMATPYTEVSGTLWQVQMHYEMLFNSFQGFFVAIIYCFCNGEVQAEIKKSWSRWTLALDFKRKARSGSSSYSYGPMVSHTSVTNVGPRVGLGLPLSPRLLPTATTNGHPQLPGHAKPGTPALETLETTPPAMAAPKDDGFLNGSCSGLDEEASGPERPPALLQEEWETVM
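HEK-293-derived GP2 cells expressing PTHR1 and a GloSensor cAMP reporter, 3,000/well, plated overnight, given luciferin plus IBMX (each 0.5 mM as added) for 1 h at 37 °C, then compound for 1 h at 37 °C. Luminescence was read after 15 min at room temperature.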
TRHR enhancer – allosteric enhancers of human TRH receptor; enhancement, % at 2 µM; P34981; 360,000 compounds, 0.66% hits; TRHR cells, fluo-8 calcium fluorescence, EC20 TRH enhancement; in the data active means enhancement above about 30%; further: 0% is about no effect
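Enhancer read-out: after compound pinning and an initial kinetic agonist-mode read, an EC20 of TRH (10 nM final) was injected and fluo-8 calcium signal (Ex 480/Em 530) followed at 1 s/cycle for 100 cycles in TRHR-expressing cells.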
TRHR ag – TRH receptor (human) agonism | P34981 | TRHR cells, calcium flux fluo-8, FDSS agonist mode | activation, % at 2 µM | 360,000 compounds, 0.18% hits | AID 493084; in the data active means activation above about 30%; further: 0% is about no effect
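TRHR-expressing cells loaded with fluo-8 calcium dye; 23 nL library compound pin-transferred, kinetic FDSS fluorescence (Ex 480/Em 530) recorded about 180 s for agonist-induced calcium release, before a 10 nM TRH EC20 addition for potentiator mode.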
HEK293 tox – cytotoxicity counter-screen for GLP-1 receptor inverse agonists; HEK293 cAMP-luciferase reporter cells, luminescence, 24 h; AID 624418; Potency, µM (highest dose often 38.3 µM), for inactives: at the highest dose activity change, negative = inhibition, most hits filed as inhibitors; 410,000 compounds, 0.13% hits;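 further: loss of luciferase light is scored as toxicity; potency means the concentration at half of the fitted maximal effect; on the % scale 0 is the no-effect control and ±100 the full control effect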
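Quantitative HTS format, 1536 wells, 200 cells/uL seeded. Compounds: 23 nL, 24 h, 37 °C. Detection: luciferase reagent, luminescence at 12 min RT; decreased signal taken as cytotoxic.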
Starred values were filed as active, the others as inactive; i = inactive; ? = inconclusive; . = not tested or not shown; [ ] = another dose, or the depositor's remark. Unless noted, the call rests on the fitted dose curve; in most records, active means well fitted curve in the direction sought with a large enough effect; inconclusive means small, poorly fitted or top-dose-only effect, or another doubt; inactive means no such curve, though single readings can be large; an effect the other way counts as inactive or inconclusive.

SMILES	GLP1R inv ag	GLP-1R agonist	PTHR1 ag	TRHR enhancer	TRHR ag	HEK293 tox
Cc1ccc(S(=O)(=O)N2C[C@H]3N(C(=O)OC(C)C)N(C(=O)OC(C)C)C[C@H](OC(=O)NCC4CCCCC4)[C@@]3(O)C2)cc1	4.5µM*	-3%	-13%	.	.	?
COc1cccc(/C=C/c2ccc3cccc(O)c3n2)c1OC	?	23%	-79%	0	1	?
COc1ccc(Nc2oc(/C=C/c3ccc(F)cc3)nc2C#N)cc1	6%	.	-11%	2	0	0%
Cc1ccc(S(=O)(=O)c2nc(S(C)(=O)=O)sc2N2CC(C)OC(C)C2)cc1 (configuration not stated)	-4%	-17%	i	8	0	-1%
CCn1c(SCc2ccc([N+](=O)[O-])cc2)nnc1C(C)NC(=O)c1ccccc1Br (configuration not stated)	?	-1%	i	-1	0	-29%
Cc1[nH]c2ccccc2c1C(C[N+](=O)[O-])c1cccs1 (configuration not stated)	?	3%	-23%	8	0	-2%
CCOc1ccc(-n2c(-c3ccccc3)c[nH]c2=S)cc1	?	8%	-12%	8	-1	?
O=C1CSC(=S)N1Cc1cccnc1	2.8µM*	-25%	-28%[57.5 µM]	4	2	?
COc1ccc(Cl)cc1NC(=O)CN(C)C1CCCCC1	?	11%	i	1	0	14%
CC(C)c1ccc(NC(=O)CNCC(c2ccccc2)N(C)C)cc1 (configuration not stated)	-12%	5%	-12%	0	2	-15%
COc1ccc(C2C(C(=O)c3cccs3)=C(O)C(=O)N2c2nncs2)cc1 (configuration not stated)	0%	-9%	i	3	36*	-1%
Cc1ccc(S(=O)(=O)c2nc(-c3ccccc3Cl)oc2NCCCN2CCOCC2)cc1	?	0%	i	35*	1	1%
COC(=O)[C@H](C)N(Cc1ccc(Cl)c(Cl)c1)S(=O)(=O)CCNC1CCCC1	13µM*	-4%	i	.	.	-2%
CCc1ccc(NC(=O)c2c(Cl)nc(C)c(Cl)c2C)cc1	4µM*	8%	-19%	-3	0	-5%
CCN(CC)c1cccc(OC2=NS(=O)(=O)c3ccccc32)c1	8%	-2%	-44%	37*	-2	10%
CCCCn1c(N)c(N(CCOC)C(=O)c2ccc(Cl)c(S(=O)(=O)N3CCCC3)c2)c(=O)[nH]c1=O	25%	0%	i	-1	0	7%
COC(=O)c1ccc(Cn2c(O)c(N=NC(N)=S)c3ccccc32)o1	10µM*	10%	?	-2	-1	?
CCCCNC(=O)c1ccc2c(c1)N(Cc1ccc(F)cc1)C(=O)c1ccccc1S2=O (configuration not stated)	1%	-2%	-12%	-3	0	3%
O=C(CSc1ccccc1)NNC(=O)c1ccncc1	9%	3%	-15%	32*	0	1%
Cc1ccccc1N(C(=O)Cn1nnc(-c2cccs2)n1)C(C(=O)NCCC(C)C)c1ccco1 (configuration not stated)	5.6µM*	-6%	?	-1	0	6%
CCOc1ccc(-c2c(C(=O)N/N=C/c3ccc(C)s3)nnn2-c2nonc2N)cc1	11µM*	-2%	-10%	18	1	-6%
C=CCc1ccc(OCC(O)CO)c(OC)c1 (configuration not stated)	-5%	1%	-1%	5	0	12%
COCCNc1nc(C(C)(C)C)nc2c1nnn2Cc1ccccc1Cl	0%	10%	i	4	2	-4%

From PubChem
